{"source": "the supplement of paper PMC8728848", "binders": {"B1": {"name": "HHL-2 (Homo sapiens), P07307 (protein)", "chain": "MAKDFQDIQQLSSEENDHPFHQGEGPGTRRLNPRRGNPFLKGPPPAQPLAQRLCSMVCFSLLALSFNILLLVVICVTGSQSEGHRGAQLQAELRSLKEAFSNFSSSTLTEVQAISTHGGSVGDKITSLGAKLEKQQQDLKADHDALLFHLKHFPVDLRFVACQMELLHSNGSQRTCCPVNWVEHQGSCYWFSHSGKAWAEAEKYCQLENAHLVVINSWEEQKFIVQHTNPFNTWIGLTDSDGSWKWVDGTDYRHNYKNWAVTQPDNWHGHELGGSEDCVEVQPDGRWNDDFCLQVYRWVCEKRRNATGEVA"}}, "assay_in_all_cases": "glycan array binding signal (z-score within array); higher = stronger binding", "details_in_all_cases": "glycan notation: IUPAC condensed, linker removed", "key": {"[1]": {"target": "Fuc(a1-2)Gal(b1-3)GlcNAc(b1-2)Man(a1-3)[Fuc(a1-2)Gal(b1-3)GlcNAc(b1-2)Man(a1-6)]Man(b1-4)GlcNAc(b1-4)GlcNAc", "procedure,_shortened": "(§1)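 Arrays were curated from the Consortium for Functional Glycomics database, 3228 in total, and kept only where the protein sequence was available. Binding is expressed as a within-array Z-score. This score was averaged across arrays of the same protein sequence at different concentrations or buffers and across linkers, and negative values can be read as non-binding.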"}, "[2]": {"target": "Fuc(a1-2)Gal(b1-4)[Fuc(a1-3)]GlcNAc(b1-2)Man(a1-3)[Fuc(a1-2)Gal(b1-4)[Fuc(a1-3)]GlcNAc(b1-2)Man(a1-6)]Man(b1-4)GlcNAc(b1-4)GlcNAc", "procedure,_shortened": "as §1"}, "[3]": {"target": "Fuc(a1-2)[GalNAc(a1-3)]Gal(b1-4)GlcNAc", "procedure,_shortened": "as §1"}, "[4]": {"target": "Fuc(a1-3)[Gal(b1-4)]GlcNAc(b1-4)Gal(b1-4)[Fuc(a1-3)]GlcNAc", "procedure,_shortened": "as §1"}, "[5]": {"target": "Fuc(a1-3)[Gal3S(b1-4)]Glc6S", "procedure,_shortened": "as §1"}, "[6]": {"target": "Fuc(a1-3)[GalNAc(b1-4)]GlcNAc", "procedure,_shortened": "as §1"}, "[7]": {"target": "Fuc(a1-3)[Neu5Ac(a2-3)]Gal(b1-4)GlcNAc(b1-3)GalNAc", "procedure,_shortened": "as §1"}, "[8]": {"target": "Gal(b1-3)GalNAc(a1-3)[Fuc(a1-2)]Gal(b1-4)GlcNAc", "procedure,_shortened": "as §1"}, "[9]": {"target": "Gal(b1-3)[Fuc(a1-4)]GlcNAc(b1-2)Man(a1-3)[Gal(b1-3)[Fuc(a1-4)]GlcNAc(b1-2)Man(a1-6)]Man(b1-4)GlcNAc(b1-4)GlcNAc", "procedure,_shortened": "as §1"}, "Gal(b1-4)Glc6S": {"target": "Gal(b1-4)Glc6S", "procedure,_shortened": "as §1"}, "[10]": {"target": "Gal(b1-4)GlcNAc(b1-3)Gal(b1-3)GlcNAc", "procedure,_shortened": "as §1"}, "[11]": {"target": "Gal(b1-4)GlcNAc(b1-3)Gal(b1-4)GlcNAc", "procedure,_shortened": "as §1"}, "[12]": {"target": "Gal(b1-4)GlcNAc(b1-3)[GlcNAc(b1-6)]Gal(b1-4)GlcNAc", "procedure,_shortened": "as §1"}, "Gal6S(b1-4)GlcNAc6S": {"target": "Gal6S(b1-4)GlcNAc6S", "procedure,_shortened": "as §1"}, "[13]": {"target": "GalNAc(b1-4)GlcNAc(b1-2)Man(a1-3)[GalNAc(b1-4)GlcNAc(b1-2)Man(a1-6)]Man(b1-4)GlcNAc(b1-4)GlcNAc", "procedure,_shortened": "as §1"}, "GlcA(b1-3)GlcNAc": {"target": "GlcA(b1-3)GlcNAc", "procedure,_shortened": "as §1"}, "[14]": {"target": "GlcNAc(b1-2)Man(a1-3)[GlcNAc(b1-2)Man(a1-6)]Man(b1-4)GlcNAc(b1-4)GlcNAc", "procedure,_shortened": "as §1"}, "[15]": {"target": "GlcNAc(b1-4)GlcNAc(b1-4)GlcNAc", "procedure,_shortened": "as §1"}, "GlcNAc(b1-6)GalNAc": {"target": "GlcNAc(b1-6)GalNAc", "procedure,_shortened": "as §1"}, "Man(a1-2)Man(a1-3)Man": {"target": "Man(a1-2)Man(a1-3)Man", "procedure,_shortened": "as §1"}, "[16]": {"target": "Neu5Ac(a2-3)Gal(b1-4)GlcNAc(b1-2)Man(a1-3)[GlcNAc(b1-2)Man(b1-4)GlcNAc(b1-2)Man(a1-6)]Man(b1-4)GlcNAc(b1-4)GlcNAc", "procedure,_shortened": "as §1"}, "[17]": {"target": "Neu5Ac(a2-3)Gal(b1-4)GlcNAc(b1-3)Gal(b1-3)GlcNAc", "procedure,_shortened": "as §1"}, "[18]": {"target": "Neu5Ac(a2-3)Gal(b1-4)GlcNAc6S", "procedure,_shortened": "as §1"}, "[19]": {"target": "Neu5Ac(a2-3)Gal(b1-4)[Fuc(a1-3)]GlcNAc6S", "procedure,_shortened": "as §1"}, "[20]": {"target": "Neu5Ac(a2-3)[Neu5Ac(a2-6)]GalNAc", "procedure,_shortened": "as §1"}, "[21]": {"target": "Neu5Ac(a2-6)Gal(b1-4)GlcNAc(b1-2)Man(a1-3)[Gal(b1-4)GlcNAc(b1-2)Man(a1-6)]Man(b1-4)GlcNAc(b1-4)GlcNAc", "procedure,_shortened": "as §1"}, "[22]": {"target": "Neu5Ac(a2-6)Gal(b1-4)GlcNAc(b1-3)Gal(b1-4)GlcNAc", "procedure,_shortened": "as §1"}, "[23]": {"target": "Neu5Ac(a2-6)Gal(b1-4)GlcNAc6S", "procedure,_shortened": "as §1"}, "[24]": {"target": "Neu5Ac(a2-8)Neu5Ac(a2-8)Neu5Ac(a2-3)Gal(b1-4)Glc", "procedure,_shortened": "as §1"}, "[25]": {"target": "Neu5Ac(a2-8)Neu5Ac(a2-8)Neu5Ac(a2-8)Neu5Ac(a2-3)[GalNAc(b1-4)]Gal(b1-4)Glc", "procedure,_shortened": "as §1"}, "Neu5Ac(b2-6)GalNAc": {"target": "Neu5Ac(b2-6)GalNAc", "procedure,_shortened": "as §1"}}, "note": "The entries come from a sample that favours the strongest signals as a whole."}
{"binder": "B1", "values": [{"measurement": "glycan array binding signal (z-score)", "setting": "[1]", "value": -0.497}, {"measurement": "glycan array binding signal (z-score)", "setting": "[2]", "value": 2.08}, {"measurement": "glycan array binding signal (z-score)", "setting": "[3]", "value": -0.68}, {"measurement": "glycan array binding signal (z-score)", "setting": "[4]", "value": -0.334}, {"measurement": "glycan array binding signal (z-score)", "setting": "[5]", "value": -0.68}, {"measurement": "glycan array binding signal (z-score)", "setting": "[6]", "value": -0.451}, {"measurement": "glycan array binding signal (z-score)", "setting": "[7]", "value": 6.72}, {"measurement": "glycan array binding signal (z-score)", "setting": "[8]", "value": -0.536}, {"measurement": "glycan array binding signal (z-score)", "setting": "[9]", "value": 0.043}, {"measurement": "glycan array binding signal (z-score)", "setting": "Gal(b1-4)Glc6S", "value": -0.52}, {"measurement": "glycan array binding signal (z-score)", "setting": "[10]", "value": -0.728}, {"measurement": "glycan array binding signal (z-score)", "setting": "[11]", "value": -0.474}, {"measurement": "glycan array binding signal (z-score)", "setting": "[12]", "value": -0.539}, {"measurement": "glycan array binding signal (z-score)", "setting": "Gal6S(b1-4)GlcNAc6S", "value": 3.54}, {"measurement": "glycan array binding signal (z-score)", "setting": "[13]", "value": 3.17}, {"measurement": "glycan array binding signal (z-score)", "setting": "GlcA(b1-3)GlcNAc", "value": -0.012}, {"measurement": "glycan array binding signal (z-score)", "setting": "[14]", "value": -0.677}, {"measurement": "glycan array binding signal (z-score)", "setting": "[15]", "value": 2.8}, {"measurement": "glycan array binding signal (z-score)", "setting": "GlcNAc(b1-6)GalNAc", "value": -0.738}, {"measurement": "glycan array binding signal (z-score)", "setting": "Man(a1-2)Man(a1-3)Man", "value": -0.028}, {"measurement": "glycan array binding signal (z-score)", "setting": "[16]", "value": 2.39}, {"measurement": "glycan array binding signal (z-score)", "setting": "[17]", "value": 3.56}, {"measurement": "glycan array binding signal (z-score)", "setting": "[18]", "value": -0.075}, {"measurement": "glycan array binding signal (z-score)", "setting": "[19]", "value": 0.012}, {"measurement": "glycan array binding signal (z-score)", "setting": "[20]", "value": -0.847}, {"measurement": "glycan array binding signal (z-score)", "setting": "[21]", "value": 0.34}, {"measurement": "glycan array binding signal (z-score)", "setting": "[22]", "value": -0.539}, {"measurement": "glycan array binding signal (z-score)", "setting": "[23]", "value": 2.18}, {"measurement": "glycan array binding signal (z-score)", "setting": "[24]", "value": 3.59}, {"measurement": "glycan array binding signal (z-score)", "setting": "[25]", "value": 0.721}, {"measurement": "glycan array binding signal (z-score)", "setting": "Neu5Ac(b2-6)GalNAc", "value": -0.379}]}
